Experimental findings from PubChem BioAssay AID1224854 (National Center for Advancing Translational Sciences (NCATS), 2016) are described below.

The structures appear in SMILES notation. Inconclusive results are not listed. Values without a mark were called inactive. Active and inactive are the calls of the source. Calls come from the whole dose curve; as a rule, active = well fitted activation curve with a large enough effect; inconclusive = small, poorly fitted or top-dose-only effect; inactive = flat fitted curve, though single readings scatter.

The experiment is described as follows: Cell viability assay for measurement of the protective activity of small molecules against cell death caused by Zika virus infection in human astrocytoma cells. As to conditions: SNB-19 Zika virus cytoprotection, ATP luminescence, 72 h; series mostly up to 46.1 µM; protection from virus-induced cell death: at the top concentration. An outline of the steps:
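SNB-19 astrocytoma cells pre-treated with compounds for 1 h, then infected with ZIKV at 2 FFU/cell and incubated 72 h at 37 C. Viability read as ATP luminescence; percent inhibition of virus-induced viability loss calculated.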
For `COc1ccnc2c1CCCCC2S(=O)c1nc2ccccc2[nH]1` (centres undefined), the “protection from virus-induced cell death” value is 9.31%.

Regarding `COc1ccc(NC(=O)/C=C/c2ccc(Cl)cc2)cc1`, the “protection from virus-induced cell death” value is 6.63%.

With `CC=CC[C@@H](C)C(=O)[C@H]1C(=O)N[C@@H](C(C)C)C(=O)N(C)CC(=O)N(C)[C@@H](CC(C)C)C(=O)N[C@@H](C(C)C)C(=O)N(C)[C@@H](CC(C)C)C(=O)N[C@@H](C)C(=O)N[C@H](C)C(=O)N(C)[C@@H](CC(C)C)C(=O)N(C)[C@@H](CC(C)C)C(=O)N(C)[C@@H](C(C)C)C(=O)N1C`, the “protection from virus-induced cell death” value was -7.94%.

As to `O=C1c2ccccc2C(=O)c2c1ccc(O)c2O`, the “protection from virus-induced cell death” value was 1.15%.

Turning to `C[C@@H](O[C@H]1OCCN(Cc2n[nH]c(=O)[nH]2)[C@@H]1c1ccc(F)cc1)c1cc(C(F)(F)F)cc(C(F)(F)F)c1`, the “protection from virus-induced cell death” value was 2.59%.

As for `Cc1csc(NC(=O)c2sc3nc4c(c(C(F)(F)F)c3c2N)CCC4)n1`, the “protection from virus-induced cell death” value was -15%.

Turning to `COc1cc2nc(-c3ccc(N4CCN(C)CC4)cc3)nc(NCCN3CCOCC3)c2cc1OC`, the Potency is 1.95 µM (active).

For the compound `NC(=O)c1cccc2[nH]c(-c3ccc([C@H]4CCCN4)cc3F)nc12`, the “protection from virus-induced cell death” value was -12.1%.

As to `O=C(CS)Nc1ccccc1`, the “protection from virus-induced cell death” value is -2.47%.

Regarding `CCCCCCCCCCCC(=O)[O][Sn]([CH2]CCC)([CH2]CCC)[O]C(=O)CCCCCCCCCCC`, the “protection from virus-induced cell death” value was -1.87%.

Turning to `COCCn1c2c([n+](Cc3cnccn3)c1C)C(=O)c1ccccc1C2=O`, the “protection from virus-induced cell death” value was -22.2%.

As to `Cc1nc(N)sc1-c1ccnc(Nc2ccc(N3CCOCC3)cc2)n1`, the “protection from virus-induced cell death” value was 22%.

Turning to `O=C(Nc1ncc([N+](=O)[O-])s1)c1cccs1`, the “protection from virus-induced cell death” value was -5.39%.

Take `O=C(O)[C@H](CC(=O)N1C[C@@H]2CCCC[C@H]2C1)Cc1ccccc1`: the “protection from virus-induced cell death” value is -0.686%.

Turning to `CCC(C)SSc1ncc[nH]1` (centres undefined), the Potency is 24.5 µM (active).

On to `O=C(Oc1ccccc1)c1cccc(C(=O)Oc2ccccc2)c1`, for which the “protection from virus-induced cell death” value was 3.11% [at 96.3 µM].

For `O=C(c1ccccc1)c1ccc2n1CCC2C(=O)O` (centres undefined), the “protection from virus-induced cell death” value was 17.1%.

As for `O=C(Nc1ccc(C(=O)O)c(O)c1)c1ccccc1`, the “protection from virus-induced cell death” value was 12.3%.

Take `O=c1oc2cc(O)ccc2s1`: the “protection from virus-induced cell death” value is -5.06%.

As for `Nc1ccc(O)c(C(=O)O)c1`, the “protection from virus-induced cell death” value is -6.75%.

`COc1ccc(-c2coc3cc(O)ccc3c2=O)cc1`: the “protection from virus-induced cell death” value was -7.12%.

Take `COc1cccc(-c2ccc(NC(=O)C3=C(C(=O)O)CCC3)c(F)c2)c1`: the “protection from virus-induced cell death” value was -9.15%.

As to `C=C1C(=O)[C@@]23C(CC[C@@H]1[C@H]2O)[C@@]12CO[C@]3(O)[C@@H](O)[C@@H]1C(C)(C)CC[C@@H]2O` (some centres undefined), the “protection from virus-induced cell death” value was -16.5%.

In the case of `O=C(O)c1cccc(-c2noc(-c3ccccc3F)n2)c1`, the “protection from virus-induced cell death” value was -13.8%.

On to `O=c1cc(-c2ccccc2)oc2cc(O)cc(O)c12`, for which the “protection from virus-induced cell death” value is -4.33%.

For the compound `NC(N)=NN=C(/C=C/c1ccc([N+](=O)[O-])o1)/C=C/c1ccc([N+](=O)[O-])o1`, the “protection from virus-induced cell death” value was -21.8%.

Consider `c1ccc2[nH]c(-c3cscn3)nc2c1`, for which the “protection from virus-induced cell death” value is -1.36%.

Regarding `O=C1c2ccccc2C(=O)c2c(NCCc3ccc(O)cc3)ccc(NCCc3ccc(O)cc3)c21`, the Potency is 19.5 µM (active).

`O=C1c2ccccc2-[n+]2ccc3c([nH]c4ccccc43)c21`: the “protection from virus-induced cell death” value was -21%.

For the compound `CN1CCN(c2cc3c(nn2)Oc2ccccc2N3C)CC1`, the “protection from virus-induced cell death” value was -0.644% [at 23.8 µM].

Consider `CN(C)c1ccc2cc(C(=O)N[C@@H](CCCN=C(N)CCl)C(=O)NCc3ccccc3)ccc2c1`, for which the Potency is 4.35 µM (active).

In the case of `Nc1ncnc2c1ncn2[C@@H]1O[C@@H](CO)[C@H](O)[C@H]1O`, the “protection from virus-induced cell death” value is 1.36% [at 23.8 µM].

In the case of `Nc1c(S(=O)(=O)O)cc(Nc2ccc(Nc3nc(Cl)nc(Nc4ccc(S(=O)(=O)O)cc4)n3)c(S(=O)(=O)O)c2)c2c1C(=O)c1ccccc1C2=O`, the “protection from virus-induced cell death” value is -1.96%.

As to `CO[C@H]1C(=O)[C@]2(C)[C@@H](OC)C[C@H]3OC[C@@]3(OC(C)=O)[C@H]2[C@H](OC(=O)c2ccccc2)[C@]2(O)C[C@H](OC(=O)[C@H](O)[C@@H](NC(=O)OC(C)(C)C)c3ccccc3)C(C)=C1C2(C)C`, the “protection from virus-induced cell death” value was -12.5%.
